PubChem BioAssay (EPA / NIEHS)
Calls of active or inactive are those of the source. How the source made its calls: active means hit-call score of the fitted dose curve at least 0.9, where 1 is the maximum; inactive means score below 0.9.

Read-out: Thrombomodulin, THBD (gene 7056)
Experiment: BSK_CASM3C_Thrombomodulin: BioMAP Diversity Plus: CASM3C Assay for Thrombomodulin Biomarker Activity (AID 2283051);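 further: thrombomodulin protein level measured by ELISA 24 h after dosing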
Conditions: primary human coronary artery smooth muscle cells; actives raise or lower the signal

outcome, inactive:
Nc1nc2ncc(CNc3ccc(C(=O)N[C@@H](CCC(=O)O)C(=O)O)cc3)nc2c(=O)[nH]1, COCCOCCOCCOC, COCCOc1cc2cc(C(=O)NC3CCN(C(C)C)CC3)n(CC(=O)Nc3ccc(Cl)cn3)c2cn1, CC(C)CCCCCCCOC(=O)CCCCC(=O)OCCCCCCCC(C)C, O=C(CCCCCCCCc1cccnc1)N1CCC(C=C(c2ccccc2)c2ccccc2)CC1, Cn1c(=O)c2c(ncn2C)n(C)c1=O, Cn1c(=O)cc(Oc2ccc(F)cc2F)c2cnc(NCC(C)(C)O)nc21, CC(C)CCO, O=c1n(CC2CO2)c(=O)n(CC2CO2)c(=O)n1CC1CO1 (centres undefined), CCNc1ccccc1, CCOCCOCCOCCO, Cc1[nH]cnc1C[C@H]1CCc2c(C)c3ccccc3n2C1=O, COC(=O)c1ccccc1O, CC(C)=CCC/C(C)=C/CO, CC(C)CCCCCCOC(=O)c1ccc(C(=O)OCCCCCCC(C)C)c(C(=O)OCCCCCCC(C)C)c1, COc1ccc(/C=C/S(=O)(=O)NC(=O)c2ccc(C)cc2Cl)cc1, CCN(C(=O)c1cc(C)cc(OC[C@H](C)Nc2ccncc2)c1)C(C)C, CCCN(C1CCN(C(=O)C2CCNCC2)CC1)[C@@H]1CCc2ccc(OC)cc2C1, Cc1c(-c2cccnc2)c2ccccc2n1CCCCC(=O)O, CC[C@H]1OC(=O)[C@H](C)[C@@H](O[C@H]2C[C@@](C)(OC)[C@@H](O)[C@H](C)O2)[C@H](C)[C@@H](O[C@@H]2O[C@H](C)C[C@H](N(C)C)[C@H]2O)[C@](C)(O)C[C@@H](C)C(=O)[C@H](C)[C@@H](O)[C@]1(C)O, CN(C)c1ccc(N=NS(=O)(=O)O)cc1, O=c1[nH]c2ccc(S(=O)CCN3CCC(Cc4ccc(F)cc4)CC3)cc2o1 (centres undefined), Cn1cnc([N+](=O)[O-])c1Sc1ncnc2nc[nH]c12, CCOC(=O)CC(CC(=O)OCC)(OC(C)=O)C(=O)OCC, O=C(OC[C@H]1O[C@@H](OC(=O)c2cc(O)c(O)c(OC(=O)c3cc(O)c(O)c(O)c3)c2)[C@H](OC(=O)c2cc(O)c(O)c(OC(=O)c3cc(O)c(O)c(O)c3)c2)[C@@H](OC(=O)c2cc(O)c(O)c(OC(=O)c3cc(O)c(O)c(O)c3)c2)[C@@H]1OC(=O)c1cc(O)c(O)c(OC(=O)c2cc(O)c(O)c(O)c2)c1)c1cc(O)c(O)c(OC(=O)c2cc(O)c(O)c(O)c2)c1, CC(C)=CCCC(C)=CC=O, CCOc1cccc(-n2cc(C(=O)N3CCN(c4cc(C(=O)O)c5ccccc5c4)CC3)nc2-c2ccc(C)cc2)c1

AC50, active:
CCc1cc(SCc2sc(-c3ccc(C(F)(F)F)cc3)nc2CN2CCN(c3ccc(OC)cc3)CC2)ccc1OCC(=O)O 35.1 µM, COc1ccc2sc(C(=O)Nc3nnn[nH]3)c(OC(C)C)c2c1 8.49 µM
